# According to PubChem BioAssay:
# The source made the active and inactive calls.
# Tests used:
# [1] = small molecules captured by biotinylated probe aFSTL3 – biochemical, small-molecule microarray, fluorescence 635/667, stem cell growth factor project, primary screen (AID 1064); conditions: higher = more signal;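 also: measures binding of the biotinylated anti-FSTL3 antibody to printed compounds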
# [2] = binders from COS7 lysate, DM2A8 probe, primary screen, torsin A project, cell lysate, small-molecule microarray, fluorescence 635/667 (AID 1065); conditions: higher = more signal, COS7 lysate expressing mutant human TOR1A
# [3] = small molecules captured by biotinylated probe aFGF2 – biochemical, small-molecule microarray, fluorescence 635/667, stem cell growth factor project, primary screen (AID 1067); conditions: higher = more signal;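 also: measures binding of biotinylated aFGF2 protein to printed compounds on slides; z-score merges feature fluorescence and signal-to-noise across triplicate slides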
# [4] = small molecules captured by biotinylated probe aFGF10 – biochemical, small-molecule microarray, fluorescence 635/667, stem cell growth factor project, primary screen (AID 1071); conditions: higher = more signal;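 also: score merges 667 nm spot intensity and signal to noise from triplicate slides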
# [5] = molecular target: Neurogenic locus notch homolog protein 2 (Homo sapiens) (UniProt Q04721); assay: small molecules binding Notch2 protein – biochemical, small-molecule microarray, 635 nm fluorescence, stem cell growth factors, primary screen (AID 1073); conditions: higher = more signal
# Sequence of Neurogenic locus notch homolog protein 2 (Homo sapiens) (Q04721 whole entry, looked up, canonical isoform): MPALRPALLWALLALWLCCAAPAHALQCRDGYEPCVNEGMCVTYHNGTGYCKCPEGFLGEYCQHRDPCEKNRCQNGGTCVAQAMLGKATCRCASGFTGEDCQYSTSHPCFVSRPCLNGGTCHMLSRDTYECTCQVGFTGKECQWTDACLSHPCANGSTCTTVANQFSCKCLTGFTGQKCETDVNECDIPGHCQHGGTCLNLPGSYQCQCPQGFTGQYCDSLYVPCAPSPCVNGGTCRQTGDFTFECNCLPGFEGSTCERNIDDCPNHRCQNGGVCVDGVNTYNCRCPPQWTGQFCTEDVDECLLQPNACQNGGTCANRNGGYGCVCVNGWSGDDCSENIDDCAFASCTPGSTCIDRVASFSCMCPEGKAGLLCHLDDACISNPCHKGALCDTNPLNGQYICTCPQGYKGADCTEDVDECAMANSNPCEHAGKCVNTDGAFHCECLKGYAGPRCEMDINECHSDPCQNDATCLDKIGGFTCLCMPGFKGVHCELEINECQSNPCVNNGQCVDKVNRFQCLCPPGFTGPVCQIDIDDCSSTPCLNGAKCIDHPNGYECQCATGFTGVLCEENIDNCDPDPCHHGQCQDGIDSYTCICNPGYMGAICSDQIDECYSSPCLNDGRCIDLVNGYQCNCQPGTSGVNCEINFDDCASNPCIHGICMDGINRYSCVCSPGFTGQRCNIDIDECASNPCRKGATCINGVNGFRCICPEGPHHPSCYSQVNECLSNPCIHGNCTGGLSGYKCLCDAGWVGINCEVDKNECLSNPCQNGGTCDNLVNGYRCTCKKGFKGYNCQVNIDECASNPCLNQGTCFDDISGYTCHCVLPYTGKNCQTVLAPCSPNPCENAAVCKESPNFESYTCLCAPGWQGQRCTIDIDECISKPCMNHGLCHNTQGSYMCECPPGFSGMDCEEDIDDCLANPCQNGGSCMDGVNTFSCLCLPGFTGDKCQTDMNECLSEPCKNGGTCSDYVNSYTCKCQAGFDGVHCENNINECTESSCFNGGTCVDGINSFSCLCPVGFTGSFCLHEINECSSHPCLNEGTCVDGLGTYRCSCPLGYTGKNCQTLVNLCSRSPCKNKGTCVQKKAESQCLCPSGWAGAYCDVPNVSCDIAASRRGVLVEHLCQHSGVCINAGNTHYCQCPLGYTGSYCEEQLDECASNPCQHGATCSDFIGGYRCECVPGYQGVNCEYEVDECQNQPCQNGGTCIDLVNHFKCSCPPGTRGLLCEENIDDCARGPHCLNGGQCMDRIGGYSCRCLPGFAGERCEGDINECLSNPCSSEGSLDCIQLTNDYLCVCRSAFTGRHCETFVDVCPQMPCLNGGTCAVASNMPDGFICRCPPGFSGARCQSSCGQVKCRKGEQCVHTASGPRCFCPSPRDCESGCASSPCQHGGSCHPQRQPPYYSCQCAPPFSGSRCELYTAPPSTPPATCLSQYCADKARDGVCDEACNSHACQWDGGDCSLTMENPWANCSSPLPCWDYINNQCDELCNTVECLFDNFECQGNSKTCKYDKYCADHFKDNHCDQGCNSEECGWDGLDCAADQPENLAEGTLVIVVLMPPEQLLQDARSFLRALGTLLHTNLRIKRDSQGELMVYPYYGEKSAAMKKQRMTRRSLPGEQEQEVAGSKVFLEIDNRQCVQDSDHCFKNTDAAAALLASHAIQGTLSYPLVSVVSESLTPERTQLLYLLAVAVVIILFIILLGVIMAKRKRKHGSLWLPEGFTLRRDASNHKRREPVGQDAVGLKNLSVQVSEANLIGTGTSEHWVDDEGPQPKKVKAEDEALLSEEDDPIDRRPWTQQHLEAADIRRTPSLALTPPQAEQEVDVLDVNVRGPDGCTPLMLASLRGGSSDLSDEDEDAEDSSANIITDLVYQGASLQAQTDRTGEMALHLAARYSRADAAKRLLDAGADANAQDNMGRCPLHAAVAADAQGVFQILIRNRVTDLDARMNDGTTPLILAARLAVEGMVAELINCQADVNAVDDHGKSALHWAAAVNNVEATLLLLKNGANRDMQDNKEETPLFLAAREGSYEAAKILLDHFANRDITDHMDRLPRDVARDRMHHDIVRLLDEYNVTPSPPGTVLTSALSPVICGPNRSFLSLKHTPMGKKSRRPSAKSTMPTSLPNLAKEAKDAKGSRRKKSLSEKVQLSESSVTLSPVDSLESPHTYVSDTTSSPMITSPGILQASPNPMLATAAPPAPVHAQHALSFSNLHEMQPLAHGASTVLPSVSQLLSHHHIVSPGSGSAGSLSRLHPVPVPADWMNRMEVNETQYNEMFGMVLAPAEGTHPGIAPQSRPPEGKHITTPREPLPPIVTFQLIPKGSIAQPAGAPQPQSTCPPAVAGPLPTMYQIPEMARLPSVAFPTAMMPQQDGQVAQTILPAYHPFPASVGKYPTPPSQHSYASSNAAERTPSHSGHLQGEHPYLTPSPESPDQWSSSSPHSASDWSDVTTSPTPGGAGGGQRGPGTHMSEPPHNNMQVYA
# [6] = molecular target: Pro-neuregulin-1, membrane-bound isoform (Homo sapiens) (UniProt Q02297); assay: small molecules binding neuregulin-1 protein – biochemical, small-molecule microarray, fluorescence 635/667, psychiatric disease protein project, primary screen (AID 1075); conditions: NRG1 binding, 635 nm fluorescence, higher = more signal;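 also: score combines 667 nm spot fluorescence with signal to noise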
# Sequence of Pro-neuregulin-1, membrane-bound isoform (Homo sapiens) (Q02297 whole entry, looked up, the tested form may be a part, canonical isoform): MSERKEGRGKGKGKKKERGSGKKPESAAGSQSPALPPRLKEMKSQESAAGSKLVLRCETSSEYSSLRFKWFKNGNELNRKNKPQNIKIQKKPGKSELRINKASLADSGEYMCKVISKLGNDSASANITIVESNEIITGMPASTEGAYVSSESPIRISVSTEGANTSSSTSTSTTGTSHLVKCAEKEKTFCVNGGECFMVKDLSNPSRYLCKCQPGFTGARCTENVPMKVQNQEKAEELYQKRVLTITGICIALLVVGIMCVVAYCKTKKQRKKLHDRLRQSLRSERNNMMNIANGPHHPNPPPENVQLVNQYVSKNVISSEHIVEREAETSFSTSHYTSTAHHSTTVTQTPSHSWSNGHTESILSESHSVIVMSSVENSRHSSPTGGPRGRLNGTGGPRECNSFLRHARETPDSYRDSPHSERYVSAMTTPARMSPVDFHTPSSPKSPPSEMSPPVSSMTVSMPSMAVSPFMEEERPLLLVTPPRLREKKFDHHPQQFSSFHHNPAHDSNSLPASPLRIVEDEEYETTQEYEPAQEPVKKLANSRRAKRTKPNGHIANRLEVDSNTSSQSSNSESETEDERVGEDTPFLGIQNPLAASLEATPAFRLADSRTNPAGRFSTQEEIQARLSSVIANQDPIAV
# [7] = test system: Neuregulin-1 EGF-like domain; assay: small molecules binding NRG1 EGF domain – biochemical, small-molecule microarray, 635 nm fluorescence, primary screen (AID 1081); conditions: higher = more signal;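 also: binding of the protein to compounds printed on small-molecule microarray slides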
# [8] = FRG1 expression reporter modulators in myotubes – cell-based, C2C12 myotubes, firefly/Renilla luciferase, luminescence, FRG1 inhibition for FSHD, primary screen (AID 1084); conditions: FRG1 promoter luciferase, higher = more signal, called active from +8 up or from −8 down
# [9] = small molecules captured by biotinylated probe aFST – biochemical, small-molecule microarray, fluorescence 635/667, stem cell growth factor project, primary screen (AID 1086); conditions: higher = more signal;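 also: score merges 667 nm fluorescence with signal-to-noise of each printed compound spot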
# [10] = binders of probe aHhip on microarray, primary screen, stem cell growth factor project, biochemical, small-molecule microarray, fluorescence 635/667 (AID 1087); conditions: higher = more signal;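 also: score merges spot fluorescence at 667nm with spot signal to noise ratio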
# [11] = test system: PRMT1 (protein arginine N-methyltransferase 1); assay: small molecules binding arginine methyltransferase PRMT1 – biochemical, small-molecule microarray, 635 nm fluorescence, primary screen (AID 1088); conditions: higher = more signal;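 also: binding of Prmt1 protein to compounds spotted on small-molecule microarray slides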
# [12] = growth effects on S. cerevisiae YJM789 – YJM789 clinical isolate, OD600, 24 h, basal, primary screen (AID 1089); conditions: higher = more signal, called active from +8 up or from −8 down;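 also: growth of clinical yeast isolate S. cerevisiae YJM 789 seeded 1000 cells per well; test concentration not given here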
# [13] = S. pombe growth modifiers, basal conditions – strain 972, OD600, 24 h, no modulator, primary screen (AID 1090);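 also: basal condition with compound alone and no growth modifier present; test concentration not given here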; conditions: S. pombe 972 growth, higher = more signal, called active from +8 up or from −8 down
# [14] = budding yeast growth modifiers under rapamycin – strain BY4716, OD600, 96 h, primary screen (AID 1091); also: test concentration not given here; conditions: S. cerevisiae BY4716 + rapamycin, higher = more signal, called active from +8 up or from −8 down
# [15] = molecular target: Torsin-1A-interacting protein 2 (Homo sapiens) (UniProt Q8NFQ8); assay: small molecules binding lysate-expressed LULL1 – cell lysate, human LULL1 lysate, 635/667 nm fluorescence, primary screen (AID 1092); conditions: small-molecule microarray, hLULL1 lysate binding, 635 nm fluorescence; higher = more signal;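 also: probe is lysate of COS7 cells overexpressing human LULL1; score merges per-feature 667 nm fluorescence with signal-to-noise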
# Sequence of Torsin-1A-interacting protein 2 (Homo sapiens) (Q8NFQ8 whole entry, looked up): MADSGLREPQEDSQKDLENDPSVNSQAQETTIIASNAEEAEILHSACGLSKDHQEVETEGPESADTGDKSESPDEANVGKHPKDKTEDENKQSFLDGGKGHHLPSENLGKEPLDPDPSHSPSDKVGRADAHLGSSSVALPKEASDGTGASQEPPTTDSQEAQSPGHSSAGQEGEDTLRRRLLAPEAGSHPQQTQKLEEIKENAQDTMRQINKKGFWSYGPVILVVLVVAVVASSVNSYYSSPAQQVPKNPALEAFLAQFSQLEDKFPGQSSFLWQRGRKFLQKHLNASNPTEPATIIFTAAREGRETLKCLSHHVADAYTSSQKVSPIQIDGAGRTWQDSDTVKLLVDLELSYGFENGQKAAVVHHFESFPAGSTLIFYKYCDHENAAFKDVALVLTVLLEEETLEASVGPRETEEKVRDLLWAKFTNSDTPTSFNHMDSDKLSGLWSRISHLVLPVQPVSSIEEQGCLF
# [16] = optical density change of DRC41 E. coli – strain DRC41, OD650, 24 h, E. coli filamentation project, primary screen (AID 1093);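 also: MC1000 strain lacking acrAB efflux and sulA so SOS filamentation is blocked; test concentration not given here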; conditions: E. coli DRC41 growth, higher = more signal, called active from +8 up or from −8 down
# [17] = probe aLefty2 binding to arrayed compounds – biochemical, biotinylated probe, 635/667 nm fluorescence, primary screen (AID 1094); conditions: small-molecule microarray, higher = more signal;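 also: score merges spot fluorescence near 667 nm with spot signal-to-noise ratio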
# [18] = test system: Noggin (protein binding on small-molecule microarray); assay: small molecules binding Noggin protein – biochemical, 635/667 nm fluorescence, primary screen (AID 1095); conditions: 635 nm fluorescence, higher = more signal;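 also: score merges 667 nm feature fluorescence with signal to noise over triplicate slides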
# [19] = molecular target: Neurogenic locus notch homolog protein 3 (Homo sapiens) (UniProt Q9UM47); assay: small molecules binding NOTCH3 protein – biochemical, 635/667 nm fluorescence, primary screen (AID 1096); conditions: small-molecule microarray, 635 nm fluorescence, higher = more signal
# [20] = probe aEGFR binding to arrayed compounds – biochemical, biotinylated probe, 635/667 nm fluorescence, primary screen (AID 1097); conditions: small-molecule microarray, higher = more signal;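 also: probe is a biotinylated anti-EGFR antibody binding compounds printed on slides; score combines fluorescence near 667 nm and signal to noise of each spot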
Structure (SMILES),composite z-score [1],composite z-score [2],composite z-score [3],composite z-score [4],composite z-score [5],composite z-score [6],composite z-score [7],z-score [8],composite z-score [9],composite z-score [10],composite z-score [11],z-score [12],z-score [13],z-score [14],composite z-score [15],z-score [16],composite z-score [17],composite z-score [18],composite z-score [19],composite z-score [20]
O=C1O[C@H](c2ccccc2)[C@H](c2ccccc2)N2[C@H]1[C@@H](C(=O)NC[C@H](O)c1ccccc1)[C@]1(C(=O)Nc3ccccc31)[C@H]2c1ccccc1OCCO,0.0095,0.142,-0.0024,0.555,0.0225,0.851,1.2,-1.13 (inactive),-0.821,-0.445,1.55,0.837 (inactive),0.468 (inactive),4.03 (inactive),2.92,2.05 (inactive),-0.181,1.71,0.723,-0.109
CC(=O)NCCCC[C@@H]1NC(=O)[C@H]2C[C@@H](C(=O)NCCCCCN)[C@@H](c3cccc(OCCO)c3)N2C1=O,-0.0485,0.107,0.0661,0.792,0.831,1.09,0.581,-0.549 (inactive),0.547,0.758,0.907,-1.51 (inactive),-0.0234 (inactive),-0.883 (inactive),2.23,1.56 (inactive),-0.097,0.559,0.275,-0.0155
OCCCC1=CC(c2cccs2)N(Cc2cccc(OC(F)(F)F)c2)CC1 (stereo not given),-0.24,-0.487,-0.11,-0.331,-0.763,-0.222,0.44,0.67 (inactive),-0.941,0.0401,0.532,-2.28 (inactive),-14.6 (active),1.15 (inactive),0.365,-0.15 (inactive),-0.0998,0.0008,-0.602,-0.115
C=C(C)[C@@H]1CC=C(C(O)C2C=CC3C(=O)N(C4CCCCC4)C(=O)C3N2Nc2ccc(OC)cc2)CC1 (stereo not given in full),-0.128,0.103,0.156,0.594,1.45,1.2,1.02,0.0512 (inactive),1.32,-0.41,1.55,0.188 (inactive),0.707 (inactive),0.785 (inactive),3.27,-0.357 (inactive),-0.0009,0.593,1.07,-0.0034
CC(C)=CCCC(C)=CC(O)C1C=CC2C(=O)N(c3ccccc3)C(=O)C2N1Nc1ccc([N+](=O)[O-])cc1 (stereo not given),-0.265,0.148,0.0159,0.344,1.59,1.64,1.28,-1.01 (inactive),0.852,-0.0237,1.52,-0.706 (inactive),-0.589 (inactive),8.22 (active),3.8,-0.867 (inactive),0.0634,-0.14,1.12,0.0466
COC(=O)[C@@]1(Cc2ccc(OC)cc2)[C@H]2c3cc(C(=O)N4CCCC4)n(Cc4ccc(C)o4)c3C[C@H]2CN1C(=O)c1ccccc1,0.833,-0.0673,0.218,1.15,1.62,1.83,0.266,8.22 (active),1.05,-0.116,0.622,-19.7 (active),-15.7 (active),-2.14 (inactive),3.24,-0.715 (inactive),0.292,0.355,1.07,0.0059
Cc1ccc(F)cc1S(=O)(=O)N[C@@H]1CCN(C(=O)c2ccc(OC(C)C)cc2)C1,-0.473,-0.414,-0.131,0.859,0.957,-0.129,0.602,-3.78 (inactive),0.475,-0.258,0.981,-0.654 (inactive),-0.709 (inactive),-0.966 (inactive),1.03,0.845 (inactive),0.0563,0.805,1.13,0.0225
CCC[C@@H]1C[C@@]1(CCC)[C@@H](NC(=O)c1cccs1)c1ccc(Cl)cc1,1.38,-0.553,-0.0861,-0.092,-1.6,0.161,-0.405,-2.04 (inactive),-0.711,-0.254,0.0333,-0.5 (inactive),-3.76 (inactive),-0.454 (inactive),1.4,0.102 (inactive),0.0395,-1.87,-0.118,-0.435
COc1ccc([Si](C)(C)[C@@H]2[C@@H](CC(=O)N3Cc4ccccc4C[C@H]3CO)O[C@]3(C(=O)N(Cc4cccc(N5CCCCC5=O)c4)c4ccccc43)[C@H]2C)cc1,-0.429,0.569,0.0207,0.494,0.523,0.69,0.899,-2.18 (inactive),0.272,-0.0994,1.55,0.318 (inactive),1.41 (inactive),2.4 (inactive),1.79,0.73 (inactive),-0.0878,1.41,1.07,-0.0356
COc1ccc([Si](C)(C)[C@@H]2[C@@H](CCO)O[C@]3(C(=O)N(Cc4ccccc4)c4ccc(N5CCCCC5=O)cc43)[C@H]2C)cc1,-0.389,0.942,0.0026,0.711,1.06,0.965,1.15,-4.38 (inactive),0.566,-0.0645,1.56,3.43 (inactive),-0.536 (inactive),4.86 (inactive),2.06,2.63 (inactive),-0.0151,0.901,1.11,-0.0828
